Assay results: PubChem BioAssay (EPA / NIEHS)
The source made the active and inactive calls. Rule for the calls: active = hit-call score of the fitted dose curve at least 0.9, where 1 is the maximum; inactive = score below 0.9.

Experiments:
[1] = APR_HepG2_CellCycleArrest_24hr: Apredica 24-hour HepG2 Assay for Cell Cycle Arrest (AID 2282905); settings: imaging, actives raise or lower the signal;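 note: cell cycle arrest scored as ratio of 2N to 4N nuclear DNA content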
Procedure, shortened: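 Step one: dose HepG2 with test compounds, 0.39–200 uM, 0.5% DMSO, 24 hr. Step two: fix, permeabilize, stain nuclei with Hoechst 33342. Step three: image six fields per well at 20x, quantify DNA content, fit bidirectionally relative to DMSO.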

[2] = APR_HepG2_NuclearSize_24hr: Apredica 24-hour HepG2 Assay for Nuclear Size (AID 2282907); settings: high-content imaging, actives raise or lower the signal
Procedure, shortened: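 After fixation and permeabilization, 24-hr-treated HepG2 cells were stained with Hoechst 33342 and imaged on an ArrayScan (20x). Doses spanned 0.39–200 uM in duplicate. Nuclear diameter changes in either direction were fitted relative to 0.5% DMSO controls.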

[3] = APR_HepG2_CellLoss_24hr: Apredica 24-hour HepG2 Assay for Cell Loss (AID 2282908); settings: high-content imaging;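 for AC50: fit in both directions so a hit may be cell loss or gain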
Procedure, shortened: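 Duplicate wells received compound at ten concentrations (0.39–200 uM; final DMSO 0.5% v/v). After fixation with formaldehyde, nuclei stained with Hoechst 33342 were imaged at 20x. Loss or gain of cell count was fitted relative to DMSO controls.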

[4] = APR_HepG2_MicrotubuleCSK_24hr: Apredica 24-hour HepG2 Assay for Microtubule CSK Stabilty (AID 2282909); settings: HepG2 microtubule cytoskeleton imaging, actives raise or lower the signal
Procedure, shortened: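 Microtubule stability is scored from tubulin immunofluorescence in fixed HepG2 cells imaged at 20x. Cells receive ten compound concentrations up to 200 uM for 24 h; taxol and DMSO serve as positive and negative controls.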

[5] = APR_HepG2_MitoticArrest_24hr: Apredica 24-hour HepG2 Assay for Mitotic Arrest (AID 2282910); settings: high-content imaging, actives raise or lower the signal
Procedure, shortened: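 High-content imaging of fixed HepG2 cells labeled with Hoechst 33342 and anti-phospho-histone H3, after 24 h treatment. Ten concentrations 0.39 to 200 uM in duplicate, final DMSO 0.5%; changes fitted both directions relative to DMSO.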

[6] = APR_HepG2_MitoMembPot_24hr: Apredica 24-hour HepG2 Assay for Mitochondrial Membrane Potential (AID 2282911); settings: imaging, actives raise or lower the signal
Procedure, shortened: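 Mitochondrial dye uptake (MitoTracker Red CMXRos, 250 nM, 30 min pre-fixation) in HepG2 after 24 hr compound exposure, 0.39–200 uM; ArrayScan images at 20x, activity fitted in both directions relative to DMSO.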

[7] = APR_HepG2_MitoMass_24hr: Apredica 24-hour HepG2 Assay for Mitochondrial Mass (AID 2282912); settings: high-content imaging, actives raise or lower the signal
Procedure, shortened: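 Readout: fluorescence of MitoTracker Red CMXRos (250 nM, added 30 min pre-fixation) in fixed HepG2 cells imaged by HCS. Exposure lasted 24 hr at 0.39–200 uM; increases and decreases were both fitted relative to DMSO.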

[8] = APR_HepG2_p53Act_24hr: Apredica 24-hour HepG2 Assay for p53 Activation (AID 2282913); settings: high-content imaging, actives raise or lower the signal;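 note: p53 protein immunofluorescence averaged per cell in HepG2 with Hoechst nuclei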
Procedure, shortened: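 Following 24 hr dosing of HepG2 at 0.39–200 uM, the cells undergo formaldehyde fixation, Triton permeabilization and multiplexed antibody labeling that includes p53 (Cy5). Signal from the imaging is referenced to DMSO solvent controls.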

[9] = APR_HepG2_CellCycleArrest_72hr: Apredica 72-hour HepG2 Assay for Cell Cycle Arrest (AID 2282914); settings: high-content imaging, actives raise or lower the signal
Procedure, shortened: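 Using multiplexed high-content imaging, HepG2 nuclei stained with Hoechst 33342 (2 ug/mL) were analysed for DNA content after fixation and permeabilization. Treatment lasted 72 hr across 0.39–200 uM in duplicate with final DMSO 0.5% v/v; DMSO served as negative control.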

[10] = APR_HepG2_CellLoss_72hr: Apredica 72-hour HepG2 Assay for Cell Loss (AID 2282915); settings: high-content imaging
Procedure, shortened: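 Cell number comes from Hoechst 33342-labelled nuclei, imaged at 20x after 3.7% formaldehyde fixation. Dosing was 0.39–200 uM, ten concentrations in duplicate, 0.5% DMSO final, for 72 h. Bidirectional fit relative to DMSO baseline.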

CC(C)(O)c1cnn2c(-c3ccc(F)c(-c4c(F)cccc4C#N)c3)cnc2n1
outcome [1]: inactive
outcome [2]: inactive
AC50 [3]: 23.4 µM (active)
AC50 [4]: 89.9 µM (active)
AC50 [5]: 42.1 µM (active)
AC50 [6]: 33.1 µM (active)
AC50 [7]: 81.4 µM (active)
outcome [8]: inactive
outcome [9]: inactive
AC50 [10]: 23.9 µM (active)

Nc1ccc(N=Nc2ccccc2)cc1
AC50 [1]: 75.5 µM (active)
outcome [2]: inactive
outcome [3]: inactive
outcome [4]: inactive
outcome [5]: inactive
outcome [6]: inactive
outcome [7]: inactive
outcome [8]: inactive
AC50 [9]: 23.6 µM (active)
AC50 [10]: 99.4 µM (active)

CO[C@@H]1[C@H](OC(=O)NC(=O)CCl)CC[C@]2(CO2)[C@H]1[C@@]1(C)O[C@@H]1CC=C(C)C
outcome [1]: inactive
outcome [2]: inactive
outcome [3]: inactive
outcome [4]: inactive
outcome [5]: inactive
outcome [6]: inactive
outcome [7]: inactive
outcome [8]: inactive
outcome [9]: inactive
outcome [10]: inactive

Oc1ccc2ccc3cccc4ccc1c2c34
outcome [1]: inactive
outcome [2]: inactive
AC50 [3]: 77.9 µM (active)
outcome [4]: inactive
AC50 [5]: 82.2 µM (active)
AC50 [6]: 30.6 µM (active)
AC50 [7]: 31.9 µM (active)
AC50 [8]: 49.1 µM (active)
outcome [9]: inactive
AC50 [10]: 84 µM (active)

COC(=O)c1ccccc1N
outcome [1]: inactive
outcome [2]: inactive
outcome [3]: inactive
outcome [4]: inactive
outcome [5]: inactive
outcome [6]: inactive
outcome [7]: inactive
outcome [8]: inactive
outcome [9]: inactive
outcome [10]: inactive

COC(=O)Nc1nc2ccccc2[nH]1
AC50 [1]: 15.4 µM (active)
outcome [2]: inactive
AC50 [3]: 7.04 µM (active)
outcome [4]: inactive
AC50 [5]: 3.45 µM (active)
outcome [6]: inactive
outcome [7]: inactive
AC50 [8]: 3.13 µM (active)
AC50 [9]: 13.4 µM (active)
AC50 [10]: 5.59 µM (active)

[Cl-].[Cl-].[Hg+2]
outcome [1]: inactive
AC50 [2]: 31.9 µM (active)
AC50 [3]: 31.3 µM (active)
AC50 [4]: 28.9 µM (active)
AC50 [5]: 23.7 µM (active)
AC50 [6]: 74.4 µM (active)
AC50 [7]: 28 µM (active)
AC50 [8]: 15.7 µM (active)
outcome [9]: inactive
AC50 [10]: 20.3 µM (active)

CC(O)CCO (stereo not given)
outcome [1]: inactive
outcome [2]: inactive
outcome [3]: inactive
outcome [4]: inactive
outcome [5]: inactive
outcome [6]: inactive
outcome [7]: inactive
outcome [8]: inactive
outcome [9]: inactive
outcome [10]: inactive

Brc1ccc(Oc2ccccc2)cc1
outcome [1]: inactive
outcome [2]: inactive
AC50 [3]: 114 µM (active)
outcome [4]: inactive
outcome [5]: inactive
outcome [6]: inactive
outcome [7]: inactive
outcome [8]: inactive
outcome [9]: inactive
AC50 [10]: 109 µM (active)

O=C(Oc1ccc(Br)cc1)N1CCN2CCC1CC2
outcome [1]: inactive
outcome [2]: inactive
outcome [3]: inactive
outcome [4]: inactive
outcome [5]: inactive
outcome [6]: inactive
outcome [7]: inactive
outcome [8]: inactive
AC50 [9]: 96.3 µM (active)
AC50 [10]: 80.8 µM (active)
